{
  "source": "PubChem BioAssay (Tox21)",
  "note": "Results filed as inconclusive are left out. A call without a number means that no potency is given here. Active and inactive are the calls of the source. The call rests on the fitted dose curve; in most records, active means well fitted activation curve with a large enough effect in the repeat runs; inconclusive means weak or mixed curves; inactive means no such curve, though single readings can be large or run the other way. Potency means the concentration at half of the fitted maximal effect.",
  "data": [
    {"molecular_target": "Nuclear receptor subfamily 1 group I member 2 (Homo sapiens) (UniProt O75469)", "assay": "CYP3A4 induction through human pregnane X receptor (PXR) by small molecules, qHTS assay (AID 1346984); further: nearly all actives have a fitted effect of over 40% in size", "conditions": "DPX-2 HepG2 PXR, CYP3A4-luciferin luminescence, 24 h; series mostly up to 46.1 µM", "text": "National Center for Advancing Translational Sciences [NCATS]\nNIH Chemical Genomics Center [NCGC]\nU.S. Environmental Protection Agency [EPA]\nNational Institutes of Environmental Health Sciences [NIEHS]\nNational Toxicology Program [NTP]\nThe Pregnane X receptor (PXR), a ligand activated nuclear receptor plays a critical role in the regulation of genes involved in drug metabolism and transporters. Activation of PXR is responsible for unwanted adverse drug reactions. PXR binds xenobiotics and when compounds interact with PXR enhances the expression of CYP3A genes. Identifying the compounds with the potential for PXR activation and CYP3A4 induction can be of importance in improving the efficacy of drugs with less toxicity and avoiding drug-drug interactions.\nDPX-2 (Puracyp, Inc.) cell lines, used for screening against human PXR activation has HepG2 cells co-transfected with a PXR response element and a luciferase construct containing CYP3A4 promoter. Increase in luciferase activity can be used to identify the compounds that cause the induction of CYP3A4.\nDPX-2 cells were dispensed at 2,000 cells per well in 5uL of assay medium into white, solid-bottom 1536-well plates using a Multidrop Combi dispenser (Thermo Scientific). The assay plates were incubated at 37C for 5hr before transferring 23nL of test compounds dissolved in DMSO and positive control via Pintool station (Wako). The assay plates were incubated at 37C for 24hr. After 24hr compound treatment, 1uL of 3uM (final concentration) P450 substrate (P450-Glo CYP3A4 screening system with Luciferin-IPA, Promega) was added by a Flying Reagent Dispenser (FRD, Aurora Discovery). The assay plates were incubated for 3hr at 37C. Then 5ul One-Glo assay reagent (Promega) was added to each plate by an FRD and following 30 min incubation at room temperature, luciferase activity was quantified on a ViewLux plate reader (Perkin Elmer).", "values": [
      {"smiles": "CC[C@H]1OC(=O)[C@H](C)[C@@H](O[C@H]2C[C@@](C)(OC)[C@@H](O)[C@H](C)O2)[C@H](C)[C@@H](O[C@@H]2O[C@H](C)C[C@H](N(C)C)[C@H]2O)[C@](C)(OC)C[C@@H](C)C(=O)[C@H](C)[C@@H](O)[C@]1(C)O", "Potency": "inactive"},
      {"smiles": "C[N+]1(C)[C@@H]2CC(OC(=O)[C@H](CO)c3ccccc3)C[C@H]1[C@@H]1O[C@@H]12", "note": "(stereo not given in full)", "Potency": "inactive"},
      {"smiles": "CC(=O)OCC(=O)[C@@]1(O)[C@H](C)C[C@H]2[C@@H]3CCC4=CC(=O)C=C[C@]4(C)[C@@]3(F)[C@@H](O)C[C@@]21C", "Potency": "inactive"},
      {"smiles": "CCCCc1nc(Cl)c(CO)n1Cc1ccc(-c2ccccc2-c2nn[nH]n2)cc1", "Potency": "inactive"},
      {"smiles": "CC(=O)O[C@@]12CO[C@@H]1C[C@H](O)[C@@]1(C)C(=O)[C@H](O)C3=C(C)[C@@H](OC(=O)[C@H](O)[C@@H](NC(=O)OC(C)(C)C)c4ccccc4)C[C@@](O)([C@@H](OC(=O)c4ccccc4)[C@H]21)C3(C)C", "Potency": "inactive"},
      {"smiles": "N[C@H](C(=O)O)[C@@H](O)c1ccc(O)c(O)c1", "Potency": "inactive"},
      {"smiles": "C[C@@H]1C[C@H]2[C@@H]3C[C@H](F)C4=CC(=O)C(Cl)=C[C@]4(C)[C@@]3(F)[C@@H](O)C[C@]2(C)[C@@]1(O)C(=O)CO", "Potency": "12.6 µM (active)"},
      {"smiles": "CC1=C(C/C=C(\\C)CCC[C@H](C)CCC[C@H](C)CCCC(C)C)C(=O)c2ccccc2C1=O", "Potency": "11.2 µM (active)"},
      {"smiles": "CN(C)C(=O)Oc1cccc([N+](C)(C)C)c1", "Potency": "inactive"},
      {"smiles": "CC(=O)Oc1cccc(C)c1", "Potency": "inactive"},
      {"smiles": "Cc1ncc(COP(=O)(O)O)c(C=O)c1O", "Potency": "inactive"},
      {"smiles": "c1ccc2sc(SN3CCOCC3)nc2c1", "Potency": "inactive"},
      {"smiles": "CCN[C@H]1C[C@H](C)S(=O)(=O)c2sc(S(N)(=O)=O)cc21", "Potency": "inactive"},
      {"smiles": "CCN[C@@H]1C[C@H](N)[C@@H](OC2OC(CN)=CCC2N)[C@H](O)[C@H]1O[C@H]1OC[C@](C)(O)[C@H](NC)[C@H]1O", "note": "(stereo not given in full)", "Potency": "inactive"},
      {"smiles": "O=C(O)Cc1csc(-c2ccc(Cl)cc2)n1", "Potency": "inactive"},
      {"smiles": "CN1CCN(c2cc3c(nn2)Oc2ccccc2N3C)CC1", "Potency": "inactive"},
      {"smiles": "Cc1ccnc(NS(=O)(=O)c2ccc(N)cc2)n1", "Potency": "inactive"},
      {"smiles": "CCCCCCCCCCOc1cc2c(=O)c(C(=O)OCC)c[nH]c2cc1OCC", "Potency": "inactive"},
      {"smiles": "Cc1ccc(C(=O)Nc2ccc(S(=O)(=O)O)c3cc(S(=O)(=O)O)cc(S(=O)(=O)O)c23)cc1NC(=O)c1cccc(NC(=O)Nc2cccc(C(=O)Nc3cc(C(=O)Nc4ccc(S(=O)(=O)O)c5cc(S(=O)(=O)O)cc(S(=O)(=O)O)c45)ccc3C)c2)c1", "Potency": "inactive"},
      {"smiles": "CN1CC(=O)N/C1=N/C(=O)Nc1cccc(Cl)c1", "Potency": "inactive"},
      {"smiles": "CC(C)NNC(=O)c1ccncc1", "Potency": "inactive"},
      {"smiles": "C[N+]1(C)CCCC(OC(=O)C(O)(c2ccccc2)c2ccccc2)C1", "note": "(stereo not given)", "Potency": "inactive"},
      {"smiles": "Cc1ccc(C(=O)c2ccc(CC(=O)O)n2C)cc1", "Potency": "inactive"},
      {"smiles": "COC(=O)C1=C(C)NC(C)=C(C(=O)OC(C)C)C1c1cccc2nonc12", "note": "(stereo not given)", "Potency": "inactive"},
      {"smiles": "[O-][n+]1cccc(CO)c1", "Potency": "inactive"},
      {"smiles": "CCC1C(=O)OCC1Cc1cncn1C", "note": "(stereo not given)", "Potency": "inactive"},
      {"smiles": "C[N+](C)(C)CCCCCCCCCC[N+](C)(C)C", "Potency": "inactive"},
      {"smiles": "CCOC(=O)c1cnc2c(cnn2CC)c1NN=C(C)C", "Potency": "inactive"},
      {"smiles": "C[N+]12CCC(CC1)C(OC(=O)C(O)(c1ccccc1)c1ccccc1)C2", "note": "(stereo not given)", "Potency": "inactive"},
      {"smiles": "CC(=O)NC(=O)c1ccccc1O", "Potency": "inactive"},
      {"smiles": "CCOC(=O)OC(C)OC1=C(C(=O)Nc2ccccn2)N(C)S(=O)(=O)c2ccccc21", "note": "(stereo not given)", "Potency": "inactive"},
      {"smiles": "CCCCCC(C)N", "note": "(stereo not given)", "Potency": "inactive"},
      {"smiles": "CC(N)C12CC3CC(CC(C3)C1)C2", "note": "(stereo not given)", "Potency": "inactive"},
      {"smiles": "Nc1ccn([C@@H]2O[C@H](CO)[C@@H](O)C2(F)F)c(=O)n1", "Potency": "inactive"},
      {"smiles": "Cc1nc2ccc(CN(C)c3ccc(C(=O)N[C@@H](CCC(=O)O)C(=O)O)s3)cc2c(=O)[nH]1", "Potency": "inactive"},
      {"smiles": "C[C@@H]1CCC[C@H](C)N1", "Potency": "inactive"},
      {"smiles": "CN(C)C(=O)Oc1ccc[n+](C)c1", "Potency": "inactive"},
      {"smiles": "COc1cccc(OC)c1C(=O)N[C@@H]1C(=O)N2[C@@H]1SC(C)(C)[C@@H]2C(=O)O", "Potency": "inactive"},
      {"smiles": "CC(=O)Nc1ccc(OCC(O)CNC(C)C)cc1", "note": "(stereo not given)", "Potency": "inactive"},
      {"smiles": "CC[N+](C)(CC)CCOC(=O)C1c2ccccc2Oc2ccccc21", "Potency": "inactive"}
    ]}
  ]
}
